Source: PubChem BioAssay (National Center for Advancing Translational Sciences (NCATS))
Shown are actives, neighbours in structure and some others; about 0.97% of the full set was active somewhere.
CCT modulator: cytosolic chaperonin activity modulation; purified chaperonin ATPase assay, HTRF ADP detection, 30 min; activity change, % (concentration not given with the values), hits read low; 360,000 tested, 0.3% active; AID 651819; in the data active = activity change below about -30%; also: % is scaled to controls: 0 for no effect and ±100 for the full control effect
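Enzyme 40 or 20 nM (batch-dependent) in Tris pH 7.4/KCl/MgCl2/DTT; cpd 76 uM single point; ATP 10 uM; 30 min 37 °C; Transcreener ADP HTRF detection, 30 min RT; ratio 665/615.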
uPA generation: cell surface uPA generation inhibition; cell surface uPA generation assay, qHTS; Potency, µM (highest dose often 38.3 µM), for the others: at the top dose activity change, negative = inhibition, most hits filed as inhibitors; 330,000 tested, 0.31% active; active = well fitted inhibition curve with a large enough effect; inconclusive = small, poorly fitted or top-dose-only effect; inactive = no such curve, though single readings can be large or run the other way; tested in mouse RAW 264.7 cells; also: potency is read from the fitted curve at half-maximal effect; % is scaled to controls: 0 for no effect and ±100 for the full control effect; nearly all actives have a fitted effect of over 55% in size
pAkt inh: Akt phosphorylation inhibition. AID 651550. 360,000 tested, 0.32% active. activity change, % for hits at 50 µM. Neuro2A IGF-stimulated pAkt S473 HTRF, 20 min; hits give low values; in the data active = activity change below about -80%; inconclusive = mostly about -51% to -80%; also: % is scaled to controls: 0 for no effect and ±100 for the full control effect
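Neuro2A cells in DMEM with 0.5% FBS, overnight at 37 deg C, given compound at single 50 µM final, then IGF (6 nM final) for 20 min at 37 deg C. Lysed; phospho-Akt Ser473 by HTRF after 24 h, 665/615 ratio.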
Epigenetic derep: regulators of epigenetic silencing causing reporter derepression in mouse cells. murine LDR cells, GFP reporter derepression, 30 h. 280,000 tested, 0.2% active. Potency, µM (doses to about 53.9 µM), for the others: top-dose GFP activation, hits mostly activators; also: potency is read from the fitted curve at half-maximal effect; % of control where 0% means no effect; nearly all actives have a fitted effect of over 60% in size
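Murine LDR cells carrying a silenced, genomically integrated CMV-driven GFP reporter were exposed to compound for 30 hours at 37 C. After PBS washes, GFP-positive cells (20–120 um objects) were counted by laser-scanning microplate cytometry.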
Mm-Cpn inhibitor: blocks the Methanococcus maripaludis chaperonin Mm-Cpn; AID 504842; 330,000 tested, 0.031% active; purified Mm-Cpn ATPase, ADP Transcreener TR-FRET; Potency, µM (titrated, usually from 76.9 µM), for the others: at the top dose activity, negative = inhibition, usual class: inhibitors; also: potency is read from the fitted curve at half-maximal effect; % is scaled to controls: 0 for no effect and ±100 for the full control effect; nearly all actives have a fitted effect of over 80% in size
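Eu-cryptate anti-ADP/ADP-d2 competition gives a ratio inversely related to ADP. Enzyme at 25 nM was pre-exposed to compound for 10 min, then given 10 uM ATP for 30 min, 37°C throughout.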
MBNL1-CUG inh: blocks human MBNL1 binding to CUG repeat RNA; TR-FRET MBNL1-His/biotin-(CUG)12 binding, 665/545 ratio; 280,000 tested, 0.036% active; Potency, µM (series often up to 57.5 µM), inactives show at the top dose activity change, negative = inhibition, usual class: inhibitors; active = well fitted inhibition curve with a large enough effect in the signal ratio, with a control signal flat, not every such curve was filed as active; inconclusive = small, poorly fitted or top-dose-only effect, or effect the other way, or a change in a side signal; inactive = no such curve, though single readings can be large or run the other way; the % refers to the signal ratio; also: potency is read from the fitted curve at half-maximal effect; % is scaled to controls: 0 for no effect and ±100 for the full control effect
Target sequence (Q9NR56 whole entry, looked up): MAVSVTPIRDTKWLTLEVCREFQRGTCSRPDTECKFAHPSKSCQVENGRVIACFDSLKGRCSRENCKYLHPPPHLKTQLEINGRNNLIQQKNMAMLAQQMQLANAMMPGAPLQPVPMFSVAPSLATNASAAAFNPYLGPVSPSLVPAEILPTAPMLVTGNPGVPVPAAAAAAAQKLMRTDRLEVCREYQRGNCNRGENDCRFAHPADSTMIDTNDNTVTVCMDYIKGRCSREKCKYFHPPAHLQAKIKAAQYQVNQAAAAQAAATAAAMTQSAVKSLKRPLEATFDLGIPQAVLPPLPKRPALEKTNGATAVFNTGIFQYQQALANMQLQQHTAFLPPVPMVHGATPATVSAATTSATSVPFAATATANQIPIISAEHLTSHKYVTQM
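Ratiometric TR-FRET (665 over 545 nm, excitation 340 nm) tracks disruption of MBNL1-His/biotin-(CUG)12 complex after 60 min at room temperature, with compounds at 92 nM to 58 uM final.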
An asterisk follows results filed as active; [ ] = dose if it differs, or a comment. Unless noted, calls follow the shape of the dose curve; as a rule, active = well fitted curve in the direction sought with a large enough effect; inconclusive = small, poorly fitted or top-dose-only effect, or another doubt; inactive = no such curve, though single readings can be large; an effect the other way counts as inactive or inconclusive.

Cc1c(C)c2c(C)nn(-c3ccccc3)c2[nH]c1=O was read as CCT modulator -2.7, uPA generation -2.9%, pAkt inh -108.2%*, Epigenetic derep -3.7%, Mm-Cpn inhibitor 0.8% and MBNL1-CUG inh -19.3%.
Screening COc1ccc(NC(=O)Nc2cccc(NC(C)=O)c2)c(OC)c1 returned CCT modulator -43.0*, uPA generation 2.9%, pAkt inh inactive, Epigenetic derep 1.1%, Mm-Cpn inhibitor 0.8% and MBNL1-CUG inh -9.9%.
For O=C(COC(=O)CCC(=O)c1ccc(F)cc1)NCc1ccccc1Cl the results were CCT modulator -0.4, uPA generation 1.8%, pAkt inh inactive and Mm-Cpn inhibitor -0.3%.
Screening Cc1cc(C)nc(Sc2ncnc(N)c2[N+](=O)[O-])n1 returned CCT modulator -3.3, uPA generation inconclusive, pAkt inh inactive, Epigenetic derep 3.5%, Mm-Cpn inhibitor -4.2% and MBNL1-CUG inh inconclusive.
Cc1cnc(NC(=O)Nc2ccc(Cl)cc2)s1 was read as CCT modulator -0.6, uPA generation 2.24µM*, pAkt inh inactive, Epigenetic derep -4.2%, Mm-Cpn inhibitor -1.1% and MBNL1-CUG inh -3.6%.
`COc1ccc(Cc2c(-c3cccc(Cl)c3)nc3ccc(Cl)cn23)c(C)c1` gave CCT modulator 0.5 and pAkt inh inactive.
`COc1cc(CNc2ncnc3c2ncn3[C@H]2CN(Cc3cccc(C(F)(F)F)c3)C[C@@H](COC(C)=O)O2)cc(OC)c1OC` gave CCT modulator -0.2 and pAkt inh inactive.
Screening COc1ccc(N(CC(=O)NC2CCCCC2)C(=O)CNC(=O)c2ccco2)cc1 returned CCT modulator -1.4, uPA generation 0.3%, pAkt inh inactive, Epigenetic derep 5.2%, Mm-Cpn inhibitor -1.2% and MBNL1-CUG inh -7.0%.
Screening Cc1ccc(-n2ncc3c(N4CCCCC4)ncnc32)cc1 returned Epigenetic derep 2.5%.
Screening CCOC(=O)c1ccc(-c2c(-c3ccccc3OC)sc3cc4c(cc23)OCO4)cc1F returned CCT modulator 1.2, uPA generation 5.62µM*, pAkt inh inactive and Mm-Cpn inhibitor inconclusive.
For CCOC(=O)C1=C(C)NC(C)=C(C(=O)OCC)C1C(=O)OCC(=O)N1CC(C)OC(C)C1 (stereo not given) the results were CCT modulator 0.1, uPA generation 10.1%, pAkt inh inactive and Mm-Cpn inhibitor 1.7%.
Screening COc1cc(N2CCCC2)c(OC)cc1/C=C1/NC(=S)NC1=O returned CCT modulator -1.5, uPA generation -3.6%, pAkt inh inactive, Epigenetic derep 15.8µM*, Mm-Cpn inhibitor -6.0% and MBNL1-CUG inh inconclusive.
Screening O=[N+]([O-])c1cccc(CSc2nc3ccccc3[nH]2)c1 returned CCT modulator 1.7, uPA generation 0.2%, pAkt inh inactive, Epigenetic derep -0.9% and Mm-Cpn inhibitor 2.5%.
`Cc1cccc(C)c1NC(=O)CCCCCC1NC(=O)NC1C` (stereo not given) gave CCT modulator 1.2, uPA generation -2.6%, pAkt inh inactive, Epigenetic derep 1.4%, Mm-Cpn inhibitor -0.9% and MBNL1-CUG inh 0.708µM*.
Screening Cc1cccc(Cc2c(C)nc3c(C(=O)N4CCN(Cc5ccc6c(c5)OCO6)CC4)cnn3c2C)c1 returned CCT modulator -3.0, uPA generation -10.7%, pAkt inh -83.4%*, Epigenetic derep inconclusive, Mm-Cpn inhibitor -1.2% and MBNL1-CUG inh 0.2%.
Screening O=C(Nc1cccc(S(=O)(=O)N2CCOCC2)c1)c1ccco1 returned CCT modulator -3.7, uPA generation -0.9%, pAkt inh inactive, Epigenetic derep 2.0%, Mm-Cpn inhibitor -0.9% and MBNL1-CUG inh 1.1%.
`CCOC(=O)c1cnc(SC)nc1Sc1ccccc1Cl` gave CCT modulator 1.3, uPA generation -3.0%, pAkt inh inactive, Epigenetic derep -1.5%, Mm-Cpn inhibitor 0.8% and MBNL1-CUG inh 3.8%.
For CCc1nnc(NC(=O)CSc2nnc(-c3ccccc3O)o2)s1 the results were CCT modulator -55.8*, uPA generation -7.6%, pAkt inh inactive, Epigenetic derep -4.1%, Mm-Cpn inhibitor 2.2% and MBNL1-CUG inh 2.8%.
